Source: the supplement of paper PMC8728848
The full list was thinned out, with the strongest signals kept by preference.

How the values were obtained:
Test in all cases: glycan array binding signal (z-score within array); higher = stronger binding
Conditions in all cases: glycan notation: IUPAC condensed, linker removed
[1] = target: Fuc(a1-2)Gal(b1-3)GalNAc(b1-4)[Neu5Ac(a2-3)]Gal(b1-4)Glc
Method in brief: (§1)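 Glycan array binding is given as a within-array Z-score, which can be read as non-binding when negative. The arrays, 3228 of them, came from the Consortium for Functional Glycomics database and were retained only where the protein sequence was available. Z-scores were averaged across arrays of the same protein sequence at different concentrations or buffers and across linkers.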

[2] = target: Fuc(a1-2)Gal(b1-4)GlcNAc(b1-2)Man
Method in brief: as §1

[3] = target: Fuc(a1-2)Gal(b1-4)GlcNAc(b1-2)[Fuc(a1-2)Gal(b1-4)GlcNAc(b1-4)]Man(a1-3)[Fuc(a1-2)Gal(b1-4)GlcNAc(b1-2)Man(a1-6)]Man(b1-4)GlcNAc(b1-4)GlcNAc
Method in brief: as §1

[4] = target: Fuc(a1-2)Gal(b1-4)GlcNAc(b1-6)GalNAc
Method in brief: as §1

[5] = target: Fuc(a1-2)Gal(b1-4)[Fuc(a1-3)]GlcNAc(b1-3)Gal(b1-4)[Fuc(a1-3)]GlcNAc(b1-3)Gal(b1-4)[Fuc(a1-3)]GlcNAc
Method in brief: as §1

Fuc(a1-2)Gal6S(b1-4)Glc = target: Fuc(a1-2)Gal6S(b1-4)Glc
Method in brief: as §1

[6] = target: Fuc(a1-2)[Gal(a1-3)]Gal(b1-4)[Fuc(a1-3)]GlcNAc
Method in brief: as §1

[7] = target: Fuc(a1-2)[GalNAc(a1-3)]Gal(b1-3)GalNAc(a1-3)[Fuc(a1-2)]Gal(b1-4)GlcNAc
Method in brief: as §1

[8] = target: Fuc(a1-2)[GalNAc(a1-3)]Gal(b1-4)GlcNAc(b1-2)Man(a1-3)[Fuc(a1-2)[GalNAc(a1-3)]Gal(b1-4)GlcNAc(b1-2)Man(a1-6)]Man(b1-4)GlcNAc(b1-4)GlcNAc
Method in brief: as §1

[9] = target: Fuc(a1-3)[Gal(b1-4)]GlcNAc(b1-3)Gal(b1-4)[Fuc(a1-3)]GlcNAc(b1-3)Gal(b1-4)[Fuc(a1-3)]GlcNAc
Method in brief: as §1

Gal(a1-3)Gal(b1-4)Glc = target: Gal(a1-3)Gal(b1-4)Glc
Method in brief: as §1

[10] = target: Gal(a1-4)Gal(b1-3)GlcNAc(b1-2)Man(a1-3)[Gal(a1-4)Gal(b1-3)GlcNAc(b1-2)Man(a1-6)]Man(b1-4)GlcNAc(b1-4)GlcNAc
Method in brief: as §1

[11] = target: Gal(a1-4)Gal(b1-4)GlcNAc(b1-2)Man(a1-3)[Gal(a1-4)Gal(b1-4)GlcNAc(b1-2)Man(a1-6)]Man(b1-4)GlcNAc(b1-4)GlcNAc
Method in brief: as §1

Gal(a1-6)Glc = target: Gal(a1-6)Glc
Method in brief: as §1

[12] = target: Gal(b1-3)GalNAc(a1-3)[Fuc(a1-2)]Gal(b1-4)GlcNAc
Method in brief: as §1

[13] = target: Gal(b1-3)GlcNAc(b1-3)Gal(b1-4)GlcNAc(b1-3)Gal(b1-4)GlcNAc(b1-2)[Gal(b1-3)GlcNAc(b1-3)Gal(b1-4)GlcNAc(b1-3)Gal(b1-4)GlcNAc(b1-6)]Man(a1-6)[Gal(b1-3)GlcNAc(b1-3)Gal(b1-4)GlcNAc(b1-3)Gal(b1-4)GlcNAc(b1-2)Man(a1-3)]Man(b1-4)GlcNAc(b1-4)[Fuc(a1-6)]GlcNAc
Method in brief: as §1

[14] = target: Gal(b1-3)GlcNAc(b1-3)Gal(b1-4)GlcNAc(b1-6)[Gal(b1-3)GlcNAc(b1-3)]Gal(b1-4)Glc
Method in brief: as §1

[15] = target: Gal(b1-4)GlcNAc(b1-2)Man(a1-6)[Man(a1-3)]Man(b1-4)GlcNAc(b1-4)GlcNAc
Method in brief: as §1

[16] = target: Gal(b1-4)GlcNAc(b1-2)[Gal(b1-4)GlcNAc(b1-6)]Man(a1-6)[Gal(b1-4)GlcNAc(b1-2)Man(a1-3)]Man(b1-4)GlcNAc(b1-4)GlcNAc
Method in brief: as §1

[17] = target: Gal(b1-4)GlcNAc(b1-3)Gal(b1-4)GlcNAc(b1-2)[Gal(b1-4)GlcNAc(b1-3)Gal(b1-4)GlcNAc(b1-6)]Man(a1-6)[Gal(b1-4)GlcNAc(b1-3)Gal(b1-4)GlcNAc(b1-2)Man(a1-3)]Man(b1-4)GlcNAc(b1-4)GlcNAc
Method in brief: as §1

[18] = target: Gal(b1-4)GlcNAc(b1-3)Gal(b1-4)GlcNAc(b1-3)[Gal(b1-4)GlcNAc(b1-3)Gal(b1-4)GlcNAc(b1-6)]GalNAc
Method in brief: as §1

Gal6S(b1-4)Glc = target: Gal6S(b1-4)Glc
Method in brief: as §1

[19] = target: GalNAc3S(b1-4)[Fuc(a1-3)]GlcNAc
Method in brief: as §1

[20] = target: GlcNAc(b1-2)[GlcNAc(b1-4)]Man(a1-3)[GlcNAc(b1-4)][GlcNAc(b1-2)Man(a1-6)]Man(b1-4)GlcNAc(b1-4)GlcNAc
Method in brief: as §1

[21] = target: GlcNAc(b1-3)Gal(b1-4)GlcNAc(b1-2)Man(a1-3)[GlcNAc(b1-3)Gal(b1-4)GlcNAc(b1-2)Man(a1-6)]Man(b1-4)GlcNAc(b1-4)[Fuc(a1-6)]GlcNAc
Method in brief: as §1

[22] = target: GlcNAc(b1-3)Gal(b1-4)GlcNAc(b1-2)[GlcNAc(b1-3)Gal(b1-4)GlcNAc(b1-6)]Man(a1-6)[GlcNAc(b1-3)Gal(b1-4)GlcNAc(b1-2)Man(a1-3)]Man(b1-4)GlcNAc(b1-4)GlcNAc
Method in brief: as §1

[23] = target: Man(a1-2)Man(a1-6)[Man(a1-3)]Man(a1-6)[Man(a1-2)Man(a1-2)Man(a1-3)]Man(b1-4)GlcNAc(b1-4)GlcNAc
Method in brief: as §1

Man(a1-3)[Man(a1-6)]Man = target: Man(a1-3)[Man(a1-6)]Man
Method in brief: as §1

MurNAc(b1-4)GlcNAc = target: MurNAc(b1-4)GlcNAc
Method in brief: as §1

[24] = target: Neu5Ac(a2-3)Gal(b1-3)[Fuc(a1-4)]GlcNAc(b1-3)Gal(b1-4)[Fuc(a1-3)]GlcNAc
Method in brief: as §1

B1: DC-Sign-R (Homo sapiens), Q9H2X3 (protein)
chain: MSDSKEPRVQQLGLLEEDPTTSGIRLFPRDFQFQQIHGHKSSTGCLGHGALVLQLLSFMLLAGVLVAILVQVSKVPSSLSQEQSEQDAIYQNLTQLKAAVGELSEKSKLQEIYQELTQLKAAVGELPEKSKLQEIYQELTRLKAAVGELPEKSKLQEIYQELTRLKAAVGELPEKSKLQEIYQELTRLKAAVGELPEKSKLQEIYQELTELKAAVGELPEKSKLQEIYQELTQLKAAVGELPDQSKQQQIYQELTDLKTAFERLCRHCPKDWTFFQGNCYFMSNSQRNWHDSVTACQEVRAQLVVIKTAEEQNFLQLQTSRSNRFSWMGLSDLNQEGTWQWVDGSPLSPSFQRYWNSGEPNNSGNEDCAEFSGSGWNDNRCDVDNYWICKKPAACFRDE
In the case of B1, the “glycan array binding signal (z-score)” value [1] is reported as -0.074, the “glycan array binding signal (z-score)” value [2] is reported as 1.11 and the “glycan array binding signal (z-score)” value [3] is reported as -0.8. For the same binder, the “glycan array binding signal (z-score)” value [4] was -0.508, the “glycan array binding signal (z-score)” value [5] was -0.308 and the “glycan array binding signal (z-score)” value (Fuc(a1-2)Gal6S(b1-4)Glc) was -0.528. The “glycan array binding signal (z-score)” value [6] was 0.112, the “glycan array binding signal (z-score)” value [7] was -0.817 and the “glycan array binding signal (z-score)” value [8] was -0.72. For the same binder, the “glycan array binding signal (z-score)” value [9] was -0.384, the “glycan array binding signal (z-score)” value (Gal(a1-3)Gal(b1-4)Glc) was -0.655 and the “glycan array binding signal (z-score)” value [10] was -0.125. For the same binder, the “glycan array binding signal (z-score)” value [11] was -0.683, the “glycan array binding signal (z-score)” value (Gal(a1-6)Glc) was -0.326 and the “glycan array binding signal (z-score)” value [12] was 1.15. The “glycan array binding signal (z-score)” value [13] was 2.5, the “glycan array binding signal (z-score)” value [14] was -0.833 and the “glycan array binding signal (z-score)” value [15] was 3. The “glycan array binding signal (z-score)” value [16] was -0.33, the “glycan array binding signal (z-score)” value [17] was 3.03 and the “glycan array binding signal (z-score)” value [18] was 0.59. The “glycan array binding signal (z-score)” value (Gal6S(b1-4)Glc) was -0.744, the “glycan array binding signal (z-score)” value [19] was -0.794 and the “glycan array binding signal (z-score)” value [20] was 2.91. The “glycan array binding signal (z-score)” value [21] was 0.094, the “glycan array binding signal (z-score)” value [22] was 2.48 and the “glycan array binding signal (z-score)” value [23] was -0.019. The “glycan array binding signal (z-score)” value (Man(a1-3)[Man(a1-6)]Man) was -0.857, the “glycan array binding signal (z-score)” value (MurNAc(b1-4)GlcNAc) was 0.448 and the “glycan array binding signal (z-score)” value [24] was -0.503.
